Source: PubChem
CHRM1 antagonist – antagonists of human M1 muscarinic receptor. P11229. CHO-K1 hM1, Fluo-8 calcium fluorescence, ACh EC80 antagonist. inhibition, % at 3 µM. actives 1.3% (n = 360,000). AID 588852;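 active = percent inhibition above its own plate's cutoff, namely the mean of that plate's compound wells plus 3 SD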;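 also: peak over basal fluorescence ratio during 140 s after agonist addition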
Target sequence (P11229 whole entry, looked up): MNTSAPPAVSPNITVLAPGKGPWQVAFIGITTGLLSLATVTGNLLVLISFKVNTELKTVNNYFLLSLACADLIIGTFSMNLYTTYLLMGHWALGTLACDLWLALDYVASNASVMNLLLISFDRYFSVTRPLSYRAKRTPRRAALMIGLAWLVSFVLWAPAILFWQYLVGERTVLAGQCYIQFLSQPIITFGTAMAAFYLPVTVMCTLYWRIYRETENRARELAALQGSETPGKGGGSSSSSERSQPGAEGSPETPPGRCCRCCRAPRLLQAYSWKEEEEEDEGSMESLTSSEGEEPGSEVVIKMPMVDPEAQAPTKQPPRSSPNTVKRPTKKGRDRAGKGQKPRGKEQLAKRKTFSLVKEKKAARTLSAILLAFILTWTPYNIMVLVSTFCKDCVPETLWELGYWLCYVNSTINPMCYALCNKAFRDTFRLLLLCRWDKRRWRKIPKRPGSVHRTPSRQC
CHO-K1 Ca antag – nonselective inhibitor or artifact in parental CHO-K1 cells; AID 602250; inhibition, % at 3 µM; ATP-induced calcium, Fluo-8 fluorescence; actives 0.6% (n = 360,000);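 active = inhibition above a per-plate cutoff, the plate's mean sample inhibition plus 3 SD, cut at about 24% in these data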
CHO-K1 Ca PAM – counter-screen for M1 PAMs: effect in parental CHO-K1 cells | activation, % at 3 µM | actives 0.02% (n = 360,000) | ATP EC20, Fluo-8 calcium fluorescence; 0% at ATP EC20, 100% at ATP max;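 active = activation above the run cutoff, the mean activation of all test compounds plus 3 SD, cut at about 40% in these data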;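 also: peak over basal fluorescence ratio in a 140 s read after ATP addition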
M1 PAM – positive allosteric modulators of human M1 muscarinic receptor. actives 0.088% (n = 360,000). activation, % at 3 µM. AID 588819. CHO-K1 hM1, Fluo-8 calcium fluorescence, ACh EC20; 0% = ACh EC20, 100% = maximal ACh; in the data active = activation above about 19%, passing the limit was not always enough
CHO-K1 Ca ag – M1 agonist counterscreen hit in parental CHO-K1 cells; Fluo-8 calcium fluorescence; scaled to maximal ATP response, vehicle zero; activation, % at 3 µM; actives 0.48% (n = 360,000); AID 602248; in the data active = activation above about 15%;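 also: untransfected CHO-K1 host cells lacking M1 receptor as counterscreen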
CHRM1 agonist – activates human CHRM1 receptor | CHO-K1 hM1, Fluo-8 calcium fluorescence, agonist mode; 0% DMSO, 100% acetylcholine EC100 | actives 0.33% (n = 360,000) | activation, % at 3 µM | AID 588814;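 active = activation above the run's mean compound activation plus 3 SD, cut at about 16% in these data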;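 also: peak over basal fluorescence ratio within a 140 s kinetic read after compound addition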
Numbers stand for hits; – = inactive; · = no result given. A selection: hits, their analogues and other compounds. The true share with any hit is near 2.3%.

SMILES	CHRM1 antagonist	CHO-K1 Ca antag	CHO-K1 Ca PAM	M1 PAM	CHO-K1 Ca ag	CHRM1 agonist
Cc1c(CCC(=O)N2C[C@H]3C[C@@H](C2)c2cccc(=O)n2C3)c(=O)oc2c(C)c(O)ccc12	–	–	–	–	–	–
CC(C)(C)c1ccc(C(=O)C2CCCN(C3CCC3)C2)cc1 (stereo unspecified)	52	–	–	–	–	–
CC(C)(C)C(=O)N1Cc2cc(N3CCCCC3)ccc2-n2nncc2C1	–	–	–	–	–	–
O=C1CCCN1CC#CCN1CCCC1	87	–	–	–	–	102
C[N+]1(C)[C@@H]2CC[C@H]1CC(OC(=O)[C@@H](CO)c1ccccc1)C2 (stereo partly specified)	102	–	–	–	–	–
COC(=O)C1=C(c2ccc(F)cc2OCc2ccccc2)C[C@@H]2CC[C@H]1N2C(=O)NCc1ccccc1C(F)(F)F	32	–	–	–	–	–
c1ccc(C(c2ccccc2)c2ccncc2)cc1	70	–	–	–	–	–
COc1ccc(C(=O)C2CCCN(CCc3ccccc3)C2)cc1OC (stereo unspecified)	55	–	–	–	–	–
COC(=O)[C@@H](c1ccccc1)C1CCCCN1 (stereo partly specified)	–	–	–	–	–	–
c1ccc(-c2ccc(CN3Cc4ccccc4-n4nncc4C3)cc2)cc1	36	–	–	–	–	–
c1ccc(C(OCCN2CCN(c3ncccn3)CC2)c2ccccc2)cc1	48	–	–	–	–	–
C[C@]12CC[C@H](N)CC1=CCC1C2CC[C@@]2(C)C1CC[C@@H]2O (stereo partly specified)	–	–	–	–	–	–
O=C(COC(=O)c1cc(Br)cc(Br)c1O)NC12CC3CC(CC(C3)C1)C2	–	–	–	–	–	–
C[C@]12CC[C@@H](O)CC1=CCC1C2CC[C@@]2(C)C1C[C@@H](F)[C@H]2O (stereo partly specified)	–	–	–	–	–	–
CN1C2CCC1CC(OC(c1ccccc1)c1ccccc1N)C2 (stereo unspecified)	99	–	–	–	–	–
O=C1NC(=O)C(=Cc2ccc(-c3ccc(F)cc3O)o2)C(=O)N1	47	–	–	–	–	38
C[C@]12CC[C@@H](O)CC1=CCC1C2CC[C@@]2(C)C1CC[C@@H]2N (stereo partly specified)	26	–	–	–	–	–
COc1cccc(C)c1NC1=NCCO1	–	–	–	–	–	–
COc1cccc(C(c2nnnn2C(C)(C)C)N2CCC3(CC2)C(=O)NCN3c2ccccc2)c1OC (stereo unspecified)	–	–	–	–	–	–
Oc1cccc(/C=N/NP(=S)(c2ccccc2)c2ccccc2)c1	–	25	–	–	–	–
O=P1(NCCCl)OCCC(OO)N1CCCl (stereo unspecified)	·	–	–	·	–	·
CC(C)(C)c1ccc(CSc2cnn(C(C)(C)C)c(=O)c2Cl)cc1	–	32	–	–	18	–
C#CC[N+]1(C)[C@@H]2CC[C@H]1CC(OC(=O)C(CO)c1ccccc1)C2 (stereo partly specified)	99	–	–	–	–	–
C[N+]1(C)C2CCC1CC(OC(=O)c1c[nH]c3ccccc13)C2 (stereo unspecified)	–	–	–	–	–	–
COc1ccc(C(=O)C2CCCN(Cc3ccc(F)cc3F)C2)cc1F (stereo unspecified)	71	–	–	–	–	–
SMILES	CHRM1 antagonist	CHO-K1 Ca antag	CHO-K1 Ca PAM	M1 PAM	CHO-K1 Ca ag	CHRM1 agonist
CCOC(=O)c1cc2ccccc2n1C1CCN(Cc2ccccc2)CC1	·	–	–	·	–	·
Clc1ccc(C(OCCN2CCCCC2)c2ccccc2)cc1 (stereo unspecified)	96	–	–	–	–	–
C[N+]12CCC(CC1)C(C(O)(c1ccccc1)c1cccs1)C2 (stereo unspecified)	99	–	–	–	–	–
COC(=O)C1=C(c2ccc(F)cc2OCc2ccccc2)C[C@@H]2CC[C@H]1N2C(=O)N1CCC(C)CC1	78	–	–	–	–	–
CC(C)(C)n1nnnc1C(c1ccccc1)N1CCC2(CC1)C(=O)NCN2c1ccccc1 (stereo unspecified)	–	–	–	–	–	–
O=C1NCN(c2ccccc2)C12CCN(C(c1cccc3ccccc13)c1nnnn1C1CCCCC1)CC2 (stereo unspecified)	–	–	–	–	–	–
COc1cccc(OC)c1CN1CCCC(C(=O)c2cccc(Cl)c2)C1 (stereo unspecified)	–	–	–	–	–	–
CN1C2CCC1C(COC(=O)c1ccccc1)C(O)C2 (stereo unspecified)	–	–	–	–	–	–
CC(C)Cc1nnc(NC(=O)CCC(=O)N2CCN(CCOC(c3ccccc3)c3ccccc3)CC2)s1	–	–	–	–	–	–
C[N+]1(C)C2CCC1CC(OC(=O)c1ccco1)C2 (stereo unspecified)	–	–	–	–	–	–
COC(=O)C1=C(c2ccc(F)cc2OCc2ccccc2)C[C@@H]2CC[C@H]1N2C(=O)N1CCCCC1	–	–	–	–	–	–
O=c1[nH]c2ccccc2n1C1CCN(C(c2cc3ccccc3o2)c2nnnn2-c2ccc3c(c2)OCCO3)CC1 (stereo unspecified)	–	–	–	–	–	–
C[N+]1(C)CCC(OC(=O)C(c2ccccc2)c2ccccc2)CC1	96	–	–	–	–	–
COc1cc2cc(C(=O)N3CC(COS(C)(=O)=O)c4ccc(O)cc43)[nH]c2c(OC)c1OC (stereo unspecified)	–	–	–	–	–	–
C[N+]1(C)C2CC[C@H]1CC(OC(=O)C(CO)c1ccccc1)C2 (stereo partly specified)	100	–	–	–	–	–
CNc1ccc2oc(C[C@H]3O[C@@]4(CC[C@H]3C)O[C@H]([C@H](C)C(=O)c3ccc[nH]3)[C@H](C)C[C@H]4C)nc2c1C(=O)O	94	49	–	–	33	105
O=C1NCN(c2ccccc2)C12CCN(C(c1ccnc3ccccc13)c1nnnn1-c1ccc3c(c1)OCCO3)CC2 (stereo unspecified)	–	–	–	–	–	–
CC(=O)N1CCC(N2CCCC(C(=O)c3cccc(Cl)c3)C2)CC1 (stereo unspecified)	48	–	–	–	–	–
O=S(=O)(c1cc(Cl)cc(Cl)c1)N1Cc2cc(-c3cccc(F)c3)ccc2-n2nncc2C1	–	–	–	–	–	–
Cc1nc2cc(OC(=O)N(C)Cc3cccc(-c4ccncc4)c3)ccc2s1	·	–	–	·	–	·
